# According to PubChem BioAssay:
# Active and inactive are the calls of the source.
# Columns and labels:
# [1] = binders of probe aFSTL3 on microarray, primary screen, stem cell growth factor project, biochemical, small-molecule microarray, fluorescence 635/667 (AID 1064); details: higher = more signal;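 also: measures binding of the biotinylated anti-FSTL3 antibody to printed compounds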
# [2] = binders from COS7 lysate, DM2A8 probe, primary screen, torsin A project, cell lysate, small-molecule microarray, fluorescence 635/667 (AID 1065); details: higher = more signal, COS7 lysate expressing mutant human TOR1A
# [3] = binders of probe aFGF2 on microarray, primary screen, stem cell growth factor project, biochemical, small-molecule microarray, fluorescence 635/667 (AID 1067); details: higher = more signal;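 also: measures binding of biotinylated aFGF2 protein to printed compounds on slides; z-score merges feature fluorescence and signal-to-noise across triplicate slides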
# [4] = binders of probe aFGF10 on microarray, primary screen, stem cell growth factor project, biochemical, small-molecule microarray, fluorescence 635/667 (AID 1071); details: higher = more signal;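 also: score merges 667 nm spot intensity and signal to noise from triplicate slides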
# [5] = molecular target: Neurogenic locus notch homolog protein 2 (Homo sapiens) (UniProt Q04721); assay: Notch2 binders on small-molecule microarrays, primary screen, biochemical, small-molecule microarray, 635 nm fluorescence, stem cell growth factors (AID 1073); details: Notch2 binding, higher = more signal
# [6] = molecular target: Pro-neuregulin-1, membrane-bound isoform (Homo sapiens) (UniProt Q02297); assay: NRG1 binders on small-molecule microarrays, primary screen, psychiatric disease protein project, biochemical, small-molecule microarray, fluorescence 635/667 (AID 1075); details: NRG1 binding, 635 nm fluorescence, higher = more signal;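 also: score combines 667 nm spot fluorescence with signal to noise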
# [7] = test system: Neuregulin-1 EGF-like domain; assay: binders of neuregulin-1 EGF-like domain, primary screen, biochemical, small-molecule microarray, 635 nm fluorescence (AID 1081); details: small-molecule microarray binding, higher = more signal;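 also: binding of the protein to compounds printed on small-molecule microarray slides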
# [8] = FRG1 promoter luciferase signal modulators, primary screen, FRG1 inhibition for FSHD, cell-based, C2C12 myotubes, firefly/Renilla luciferase, luminescence (AID 1084); details: higher = more signal, called active from +8 up or from −8 down
# [9] = binders of probe aFST on microarray, primary screen, stem cell growth factor project, biochemical, small-molecule microarray, fluorescence 635/667 (AID 1086); details: higher = more signal;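 also: score merges 667 nm fluorescence with signal-to-noise of each printed compound spot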
# [10] = binders of probe aHhip on microarray, primary screen, stem cell growth factor project, biochemical, small-molecule microarray, fluorescence 635/667 (AID 1087); details: higher = more signal;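 also: score merges spot fluorescence at 667nm with spot signal to noise ratio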
# [11] = test system: PRMT1 (protein arginine N-methyltransferase 1); assay: PRMT1 binders on small-molecule microarrays, primary screen, biochemical, small-molecule microarray, 635 nm fluorescence (AID 1088); details: small-molecule microarray binding, higher = more signal;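 also: binding of Prmt1 protein to compounds spotted on small-molecule microarray slides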
# [12] = yeast growth modulation, basal conditions, primary screen, YJM789 clinical isolate, OD600, 24 h (AID 1089);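 also: growth of clinical yeast isolate S. cerevisiae YJM 789 seeded 1000 cells per well; test concentration not given here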; details: S. cerevisiae YJM789 growth, higher = more signal, called active from +8 up or from −8 down
# [13] = fission yeast growth modulation, primary screen, strain 972, OD600, 24 h, no modulator (AID 1090);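 also: basal condition with compound alone and no growth modifier present; test concentration not given here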; details: S. pombe 972 growth, higher = more signal, called active from +8 up or from −8 down
# [14] = S. cerevisiae growth modulation with rapamycin, primary screen, strain BY4716, OD600, 96 h (AID 1091); details: higher = more signal, called active from +8 up or from −8 down; also: test concentration not given here
# [15] = molecular target: Torsin-1A-interacting protein 2 (Homo sapiens) (UniProt Q8NFQ8); assay: LULL1 binders on small-molecule microarray, primary screen, cell lysate, human LULL1 lysate, 635/667 nm fluorescence (AID 1092); details: hLULL1 lysate binding, 635 nm fluorescence, higher = more signal;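 also: probe is lysate of COS7 cells overexpressing human LULL1; score merges per-feature 667 nm fluorescence with signal-to-noise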
# [16] = E. coli growth modulation, two-sided OD650, primary screen, E. coli filamentation project, strain DRC41, 24 h (AID 1093); details: OD650, 24 h, higher = more signal, called active from +8 up or from −8 down;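 also: MC1000 strain lacking acrAB efflux and sulA so SOS filamentation is blocked; test concentration not given here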
# [17] = small-molecule microarray binders of probe aLefty2, primary screen, biochemical, biotinylated probe, 635/667 nm fluorescence (AID 1094); details: higher = more signal;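 also: score merges spot fluorescence near 667 nm with spot signal-to-noise ratio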
# [18] = test system: Noggin (protein binding on small-molecule microarray); assay: Noggin binders on small-molecule microarray, primary screen, biochemical, 635/667 nm fluorescence (AID 1095); details: 635 nm fluorescence, higher = more signal;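 also: score merges 667 nm feature fluorescence with signal to noise over triplicate slides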
# [19] = molecular target: Neurogenic locus notch homolog protein 3 (Homo sapiens) (UniProt Q9UM47); assay: NOTCH3 binders on small-molecule microarray, primary screen, biochemical, 635/667 nm fluorescence (AID 1096); details: NOTCH3 binding, 635 nm fluorescence, higher = more signal
# [20] = small-molecule microarray binders of probe aEGFR, primary screen, biochemical, biotinylated probe, 635/667 nm fluorescence (AID 1097); details: higher = more signal;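 also: probe is a biotinylated anti-EGFR antibody binding compounds printed on slides; score combines fluorescence near 667 nm and signal to noise of each spot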
# Sequence of Neurogenic locus notch homolog protein 2 (Homo sapiens) (Q04721 whole entry, looked up, canonical isoform): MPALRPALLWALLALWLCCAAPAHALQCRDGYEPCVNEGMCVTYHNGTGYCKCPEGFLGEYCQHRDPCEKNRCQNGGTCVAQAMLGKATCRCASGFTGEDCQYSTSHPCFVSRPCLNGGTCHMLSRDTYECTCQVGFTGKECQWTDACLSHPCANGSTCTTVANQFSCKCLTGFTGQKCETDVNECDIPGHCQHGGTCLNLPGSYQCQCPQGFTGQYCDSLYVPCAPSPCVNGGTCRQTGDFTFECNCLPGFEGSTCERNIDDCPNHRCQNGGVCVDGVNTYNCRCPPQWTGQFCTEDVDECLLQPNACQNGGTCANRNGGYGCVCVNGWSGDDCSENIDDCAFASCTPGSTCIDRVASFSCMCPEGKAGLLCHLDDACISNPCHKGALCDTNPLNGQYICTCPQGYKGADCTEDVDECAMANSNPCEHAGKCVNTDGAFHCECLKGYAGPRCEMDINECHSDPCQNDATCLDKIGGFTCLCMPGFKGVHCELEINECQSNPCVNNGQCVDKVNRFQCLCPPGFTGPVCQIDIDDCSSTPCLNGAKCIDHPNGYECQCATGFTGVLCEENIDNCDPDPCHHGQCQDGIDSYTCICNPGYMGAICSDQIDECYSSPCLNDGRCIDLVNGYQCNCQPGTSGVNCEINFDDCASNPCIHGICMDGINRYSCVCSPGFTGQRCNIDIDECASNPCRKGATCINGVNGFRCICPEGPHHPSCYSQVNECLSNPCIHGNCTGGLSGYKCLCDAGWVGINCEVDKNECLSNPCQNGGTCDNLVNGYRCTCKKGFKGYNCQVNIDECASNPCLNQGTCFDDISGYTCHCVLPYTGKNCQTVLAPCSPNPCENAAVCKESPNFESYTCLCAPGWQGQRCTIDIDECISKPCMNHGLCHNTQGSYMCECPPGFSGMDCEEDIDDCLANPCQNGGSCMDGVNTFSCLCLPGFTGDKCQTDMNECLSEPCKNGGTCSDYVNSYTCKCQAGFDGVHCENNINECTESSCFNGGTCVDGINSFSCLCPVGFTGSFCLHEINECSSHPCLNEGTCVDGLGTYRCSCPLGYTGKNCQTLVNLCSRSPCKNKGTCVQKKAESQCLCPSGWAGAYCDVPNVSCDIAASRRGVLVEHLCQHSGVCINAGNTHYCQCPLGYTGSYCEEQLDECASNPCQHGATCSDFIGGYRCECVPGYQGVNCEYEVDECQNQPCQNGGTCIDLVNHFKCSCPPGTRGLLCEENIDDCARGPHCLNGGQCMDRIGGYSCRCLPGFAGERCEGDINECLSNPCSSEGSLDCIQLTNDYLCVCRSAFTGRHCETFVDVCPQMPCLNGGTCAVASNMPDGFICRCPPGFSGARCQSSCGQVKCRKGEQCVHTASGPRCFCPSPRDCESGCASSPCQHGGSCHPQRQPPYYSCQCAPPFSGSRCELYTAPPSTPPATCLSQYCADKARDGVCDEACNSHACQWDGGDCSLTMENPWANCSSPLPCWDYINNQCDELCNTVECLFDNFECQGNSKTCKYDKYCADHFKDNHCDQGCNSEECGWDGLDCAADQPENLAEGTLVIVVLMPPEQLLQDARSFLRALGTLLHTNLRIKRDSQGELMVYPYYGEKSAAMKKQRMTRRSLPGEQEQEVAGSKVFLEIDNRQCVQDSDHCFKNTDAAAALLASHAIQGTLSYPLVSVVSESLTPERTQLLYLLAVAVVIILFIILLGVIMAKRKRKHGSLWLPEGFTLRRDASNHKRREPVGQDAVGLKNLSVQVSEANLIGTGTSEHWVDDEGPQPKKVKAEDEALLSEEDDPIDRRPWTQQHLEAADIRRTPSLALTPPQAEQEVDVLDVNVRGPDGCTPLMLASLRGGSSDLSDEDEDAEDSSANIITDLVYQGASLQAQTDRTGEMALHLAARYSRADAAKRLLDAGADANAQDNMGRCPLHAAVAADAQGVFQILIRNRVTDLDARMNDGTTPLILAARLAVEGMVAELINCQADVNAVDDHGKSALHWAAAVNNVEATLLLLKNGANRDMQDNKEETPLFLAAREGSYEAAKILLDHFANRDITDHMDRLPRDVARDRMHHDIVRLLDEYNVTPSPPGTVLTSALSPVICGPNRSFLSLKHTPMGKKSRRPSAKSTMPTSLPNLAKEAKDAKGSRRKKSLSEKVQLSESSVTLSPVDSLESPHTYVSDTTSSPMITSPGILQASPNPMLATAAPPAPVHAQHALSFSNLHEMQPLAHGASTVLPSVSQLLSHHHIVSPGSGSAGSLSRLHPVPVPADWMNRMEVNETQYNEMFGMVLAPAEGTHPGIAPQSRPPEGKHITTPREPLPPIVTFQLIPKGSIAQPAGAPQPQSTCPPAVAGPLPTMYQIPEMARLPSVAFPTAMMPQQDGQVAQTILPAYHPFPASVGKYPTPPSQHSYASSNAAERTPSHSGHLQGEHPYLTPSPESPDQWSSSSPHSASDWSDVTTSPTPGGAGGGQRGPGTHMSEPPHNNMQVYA
# Sequence of Pro-neuregulin-1, membrane-bound isoform (Homo sapiens) (Q02297 whole entry, looked up, the tested form may be a part, canonical isoform): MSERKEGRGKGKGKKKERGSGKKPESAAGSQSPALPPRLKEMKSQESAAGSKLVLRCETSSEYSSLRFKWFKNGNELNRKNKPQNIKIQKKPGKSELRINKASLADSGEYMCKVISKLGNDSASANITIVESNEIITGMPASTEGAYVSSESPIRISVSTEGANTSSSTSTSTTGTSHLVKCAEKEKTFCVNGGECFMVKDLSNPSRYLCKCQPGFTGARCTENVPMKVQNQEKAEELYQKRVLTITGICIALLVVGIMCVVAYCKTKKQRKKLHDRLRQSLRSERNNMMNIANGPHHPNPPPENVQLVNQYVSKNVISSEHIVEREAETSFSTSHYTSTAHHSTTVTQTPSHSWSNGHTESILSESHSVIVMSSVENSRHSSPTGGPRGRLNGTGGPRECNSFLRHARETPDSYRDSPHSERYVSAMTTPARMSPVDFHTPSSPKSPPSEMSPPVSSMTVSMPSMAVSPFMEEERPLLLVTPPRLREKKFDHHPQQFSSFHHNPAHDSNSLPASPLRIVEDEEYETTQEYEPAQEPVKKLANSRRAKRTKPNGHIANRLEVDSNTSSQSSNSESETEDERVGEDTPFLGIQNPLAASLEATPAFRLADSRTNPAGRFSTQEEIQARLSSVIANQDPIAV
# Sequence of Torsin-1A-interacting protein 2 (Homo sapiens) (Q8NFQ8 whole entry, looked up): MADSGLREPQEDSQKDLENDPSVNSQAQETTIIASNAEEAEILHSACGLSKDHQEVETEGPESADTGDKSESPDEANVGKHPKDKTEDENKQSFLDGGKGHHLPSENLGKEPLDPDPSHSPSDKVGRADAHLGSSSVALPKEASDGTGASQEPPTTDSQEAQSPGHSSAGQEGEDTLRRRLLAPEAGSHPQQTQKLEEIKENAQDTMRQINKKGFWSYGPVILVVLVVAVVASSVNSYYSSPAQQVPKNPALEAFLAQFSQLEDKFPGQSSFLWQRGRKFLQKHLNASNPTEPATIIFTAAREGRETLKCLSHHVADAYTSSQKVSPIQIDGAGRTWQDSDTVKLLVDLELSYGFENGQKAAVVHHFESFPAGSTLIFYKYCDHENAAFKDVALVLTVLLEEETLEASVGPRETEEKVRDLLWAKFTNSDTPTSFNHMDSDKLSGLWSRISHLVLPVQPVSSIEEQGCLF
SMILES,composite z-score [1],composite z-score [2],composite z-score [3],composite z-score [4],composite z-score [5],composite z-score [6],composite z-score [7],z-score [8],composite z-score [9],composite z-score [10],composite z-score [11],z-score [12],z-score [13],z-score [14],composite z-score [15],z-score [16],composite z-score [17],composite z-score [18],composite z-score [19],composite z-score [20]
O=C(O)[C@]1(CCS(=O)(=O)c2ccccc2)N=C(c2ccc(OCCCO)cc2)O[C@@H]1c1ccccc1,1.19,-0.106,0.115,-0.0267,0.506,1.13,1.05,0.694 (inactive),0.914,0.744,0.464,-0.15 (inactive),-2.3 (inactive),-0.961 (inactive),3.4,0.0201 (inactive),0.337,-0.116,-0.687,0.0021
COCCOC(=O)N1C(=O)[C@@]2(c3ccccc31)[C@H](c1ccccc1OCCO)N1[C@H](c3ccccc3)[C@H](c3ccccc3)OC(=O)[C@H]1[C@@H]2C(=O)N1CCc2cc(OC)c(OC)cc2C1,0.184,0.124,0.071,0.336,0.403,0.982,1.25,-1.61 (inactive),0.356,0.28,1.52,2.11 (inactive),1.99 (inactive),6.86 (inactive),2.01,0.344 (inactive),0.0706,1.34,1.04,0.0556
C=CCNC(=O)[C@H]1[C@@H]2C(=O)O[C@@H](c3ccccc3)[C@@H](c3ccccc3)N2[C@@H](c2ccc(O)cc2)[C@]12C(=O)N(C(=O)OCCOC)c1ccc(C#CC3(O)CCCCCC3)cc12,0.228,0.494,0.0789,0.875,0.793,1.2,1.27,0.168 (inactive),0.229,0.142,1.55,0.729 (inactive),-0.932 (inactive),0.943 (inactive),2.45,1.87 (inactive),0.0026,0.147,0.838,0.0638
Cc1cc(C)c(C(O)C2C=CC3C(=O)N(c4ccccc4)C(=O)C3N2Nc2ccc([N+](=O)[O-])cc2)c(C)c1 (stereo not given),0.0096,0.129,0.0748,0.453,1.68,1.9,1.36,-0.625 (inactive),1.51,-0.223,1.54,-0.695 (inactive),0.957 (inactive),2.16 (inactive),3.73,0.356 (inactive),0.216,0.525,1.02,0.0225
COc1ccc(C(=O)Nc2ccc(CN3C(=O)[C@@]4(O[C@@H](CC(=O)N5Cc6ccccc6C[C@H]5CO)[C@H]([Si](C)(C)c5ccc(OC)cc5)[C@H]4C)c4ccccc43)cc2)cc1,-0.313,0.17,0.0275,0.158,-0.0395,0.822,1.1,-4.29 (inactive),0.185,-0.173,1.51,-1.8 (inactive),0.821 (inactive),1.87 (inactive),1.92,0.265 (inactive),-0.215,1.61,1.13,-0.0961
CCCCC(=C=CC[C@H](O)c1ccccc1OCCO)C[C@H](O)c1ccccn1,-0.0078,1.07,-0.116,-0.0673,-0.285,0.466,0.376,-1.38 (inactive),0.0552,-0.456,1.13,0.27 (inactive),-0.132 (inactive),0.0422 (inactive),0.0266,1.3 (inactive),-0.0699,0.939,0.0956,-0.179
CCOC(=O)C1=CC[C@@H](c2cccc(Br)c2)N(S(=O)(=O)c2ccc(C)cc2)[C@H]1c1ccc([N+](=O)[O-])cc1,-0.508,2.18,-0.0535,0.928,1.52,0.674,1.11,-1.74 (inactive),0.339,0.305,1.53,-0.412 (inactive),-5.06 (inactive),3.93 (inactive),2.96,-0.3 (inactive),-0.0615,0.496,1.15,0.254
CCOC(=O)C1=CCC(c2cccc(Cl)c2)O1 (stereo not given),-0.267,0.491,-0.0036,0.0428,0.105,1.06,0.575,-0.242 (inactive),0.0826,-0.131,0.487,-2.79 (inactive),-0.615 (inactive),3.33 (inactive),0.744,0.558 (inactive),-0.0831,-0.0785,0.186,-0.0953
CC(C)(C)OC(=O)CC[C@@]1(C(=O)N2CCCCC2)N=C(c2ccc(OCCCO)cc2)O[C@@H]1c1ccccc1N=[N+]=[N-],0.358,0.805,0.147,1.03,1.66,1.89,1.41,-1.88 (inactive),1.34,-0.0237,1.53,-0.336 (inactive),-0.029 (inactive),-0.183 (inactive),3.49,1.11 (inactive),0.253,0.369,1.03,0.208
CC(C)C[C@@H]1NC(=O)[C@@]23C(=O)N[C@@H](Cc4ccccc4)C2[C@H](C)[C@@]2(C)O[C@H]2C3/C=C/C/C=C\CNC(=O)[C@@H]2CCCN2C1=O (stereo not given in full),-0.566,0.0462,-0.106,-0.0448,-0.385,-0.492,-0.378,2.09 (inactive),0.0833,-0.0994,-0.653,0.0289 (inactive),-0.151 (inactive),-0.453 (inactive),0.0315,-0.762 (inactive),-0.223,0.326,-0.46,-0.121
CN(C)CCCN1C(=O)[C@@]2(Cc3ccccc31)c1ccccc1C(=O)N(Cc1ccccc1)[C@H]2c1ccc(CO)cc1,-0.0277,0.115,-0.0861,-0.492,-0.639,0.466,-0.226,0.878 (inactive),1.02,-0.0994,1.12,-0.0782 (inactive),-1.35 (inactive),-1.85 (inactive),-0.42,-1.42 (inactive),-0.171,0.542,0.204,-0.184
Cc1cc(C)c(C(O)C2C=CC3C(=O)N(c4ccccc4)C(=O)C3N2Nc2ccccc2)c(C)c1 (stereo not given),0.175,0.668,0.216,1.08,1.56,1.99,1.22,0.423 (inactive),1.25,-0.189,1.56,0.839 (inactive),0.483 (inactive),0.0441 (inactive),3.47,-1.02 (inactive),0.506,0.0982,1.05,0.178
COc1cccc(C[C@H]2C[C@@H](CO[Si](C(C)C)(C(C)C)C(C)C)N3C(=O)[C@]4(C(C)=O)O[C@]23[C@H]2C(=O)N(C)C(=O)[C@H]24)c1,-0.46,0.395,-0.021,0.407,0.797,0.143,0.996,0.165 (inactive),0.421,-0.0618,1.49,0.481 (inactive),1.38 (inactive),1.25 (inactive),0.622,-1.11 (inactive),-0.0942,1,1.13,-0.0175
O=C1NC(=O)C2C1C=CC(C(O)CCc1ccccc1)N2Nc1ccccn1 (stereo not given),0.313,0.478,-0.0881,0.0386,1.07,1.19,0.83,-0.338 (inactive),0.172,-0.407,0.509,-0.974 (inactive),1.51 (inactive),-0.312 (inactive),1.51,-0.581 (inactive),-0.0719,0.103,0.312,-0.0659
CCCC=C(CCC)[C@@H](NC(=O)Cc1ccccc1)c1ccc(C(=O)OC)cc1,1.22,-0.0985,0.254,0.536,1.13,0.807,0.606,-0.26 (inactive),0.94,3.03,0.658,0.761 (inactive),0.847 (inactive),0.762 (inactive),1.54,-0.556 (inactive),1.1,0.234,0.505,0.577
C=C[C@@H](O)[C@H]1CC(c2ccccc2)=NO1,-0.0317,-0.1,-0.0692,-0.105,-0.138,-0.37,-0.262,1.6 (inactive),0.266,0.172,-0.425,-0.347 (inactive),-0.954 (inactive),-0.657 (inactive),-0.141,1.13 (inactive),-0.0339,-0.174,-0.872,-0.0844
C=CCC(OC(C)=O)[C@@H]1[C@@H](N(Cc2cccc3ccccc23)C(=O)c2ccc(C)cc2)c2cc(OCCCO)ccc2N1C(=O)c1ccc2ccccc2c1 (stereo not given in full),-0.0181,0.0379,-0.152,0.409,0.145,-0.126,-0.163,-1.8 (inactive),0.137,0.0695,0.377,-0.844 (inactive),0.148 (inactive),-0.302 (inactive),1.19,0.649 (inactive),-0.0574,0.684,0.103,-0.0432
Cc1ccc(S[C@]2(C(=O)NCc3ccccc3)CC(=O)N(C3Cc4ccccc4C3)[C@@H]2c2ccc(CO)cc2I)cc1,-0.0093,0.247,-0.123,-0.257,-0.312,1.64,-0.185,-1.73 (inactive),-0.134,-0.246,1.19,-2.5 (inactive),-1.73 (inactive),0.199 (inactive),2.11,3.17 (inactive),-0.165,-0.508,-0.288,-0.135
COC(=O)[C@]1(Cc2ccccc2CN=[N+]=[N-])N=C(c2ccc(OCCCO)cc2)O[C@@H]1c1ccccc1CN=[N+]=[N-],0.409,-0.119,-0.087,0.013,-0.443,0.726,1.28,-0.904 (inactive),-0.117,-0.0994,0.921,-0.456 (inactive),-1.09 (inactive),33.5 (active),2,2.08 (inactive),0.111,0.435,-0.253,-0.0828
C=C(/C(=C/C[C@@H](OC(=O)c1ccncc1)c1ccccc1OCCO)c1cnc2ccccc2c1)C(C)C,-0.108,0.707,0.0401,1.14,1.5,1.23,1.2,-3.75 (inactive),-0.177,0.144,1.54,-24.2 (active),-20.3 (active),-4.07 (inactive),2.72,-0.0023 (inactive),0.0113,1.91,1.07,0.0381
